Our source for the growth values is PubChem BioAssay (NCI).

Compounds without any hit were thinned out: in the full panel of roughly 83,000, 20% have a hit.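 Plates (96-well) were seeded with cells, treated with compound at one concentration, and incubated for 48 hours before percent growth was determined.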 Unmarked numbers belong to inactive results. Activity calls are given as the source filed them. Rule for the calls: active = growth percent below 10; inactive = the rest.

Common to all, as to assay: NCI-60 one-dose screen, 48 h (100 = growth as untreated, 0 = no growth, -100 = all killed)
Holding throughout (conditions): 10 µM unless noted

Assay [1] deals with NCI-H23 lung.
In assay [2] the test system is NCI-H226 lung.
Assay [3] concerns NCI-H322M lung.
Assay [4] concerns HOP-62 NSCLC.
The subject of assay [5] is NCI-H460 lung.
For assay [6], the system named is HOP-92 NSCLC.
Assay [7] deals with NCI-H522 lung.
Assay [8] concerns A549/ATCC NSCLC.
Assay [9] concerns 786-0 renal.
The subject of assay [10] is COLO 205 colon.
Assay [11] has as its system DU-145 prostate.
For assay [12], the system named is K-562 leukemia.
Assay [13] concerns MALME-3M melanoma.
For assay [14], the system named is MDA-MB-231 breast.
Assay [15] has as its system RXF 393 renal.
The test system of assay [16] is SF-268 CNS.
Assay [17] has as its system SF-295 CNS.
The test system of assay [18] is SF-539 CNS.
Assay [19] has as its system UACC-257 melanoma.
Assay [20] has as its system M14 melanoma.

Consider `O=C(O)CC1S/C(=N/N=C/c2nc3ccccc3s2)NC1=O` (stereo not given), for which the growth in [1] is 96.2%; in assay [2], 101%; in assay [3] it was 106%; in assay [4], 108%; in assay [5], 94.7%; in assay [6], 136%. Further, the growth in assay [7] was 104%; in [8] it was 96%; in assay [9], 80.9%; in assay [10] it was 135%; in assay [11], 95.8%; in assay [12], 94.1%. Further, the growth was 107% in assay [13]; 102% in assay [14]; 134% in assay [15]; 85.5% in assay [16]; 104% in assay [17]; 98.1% in assay [18]. The growth in [19] is 105%; in [20] it was 90.4%.
In the case of `COc1cc(C=O)ccc1OC(=O)c1cc(-c2ccc(C)cc2)n(-c2ccc(S(C)(=O)=O)cc2)n1`, the growth in assay [1] was 101%; in assay [2], 138%; in assay [3], 101%; in assay [4], 102%; in assay [5] it was 110%; in [6], 98.3%. In addition, the growth in assay [7] was 93.3%; in assay [8] it was 103%; in assay [9] it was 102%; in [10], 126%; in assay [11], 108%; in assay [12], 86.5%. Also, the growth is 102% in assay [13]; 97.3% in assay [14]; 117% in assay [15]; 116% in assay [16]; 103% in assay [17]; 105% in [18]. The figures for the growth in [19] and in assay [20] were 101% and 109%, respectively.
Consider `COC(=O)c1cc(C(=O)C(F)(F)F)n2c3ccccc3c3ccccc3c12`, for which the growth in assay [1] is 83.6%; in assay [2], 52.6%; in [3], 90.8%; in [4] it was 41.1%; in assay [5] it was 62.1%; in assay [6] it was 59.2%. In addition, the growth is 96% in [7]; 92.8% in assay [8]; 24.2% in assay [9]; 79.7% in assay [10]; 96% in assay [11]; 82.6% in [12]. The growth is 104% in assay [13]; 42.4% in [14]; 69.2% in [15]; 83.4% in assay [16]; 37.2% in assay [17]; 67.5% in assay [18]. In addition, the results for the growth in assay [19] and in assay [20] were 110% and 87.6%, respectively.
Turning to `N#CC1=C(c2ccco2)Nc2c(c(-c3ccccc3)nn2-c2ccccc2)C12C(=O)Nc1ccc(Cl)cc12` (stereo not given), the growth is 45.6% in [1]; -9.04% (active) in assay [2]; 50.7% in assay [3]; -47.9% (active) in [4]; 0.156% (active) in assay [5]; -0.851% (active) in assay [6]. The growth was 0.0636% (active) in assay [7]; -37.1% (active) in assay [8]; -14.5% (active) in assay [9]; 79.6% in assay [10]; 42.3% in assay [11]; 9.86% (active) in [12]. Further, the growth in assay [13] was 22.3%; in [14], -4.25% (active); in [15] it was 57.9%; in [16] it was 11%; in assay [17], 6.91% (active); in assay [18] it was -30.3% (active). Moreover, the growth is 56.4% in assay [19] and 22.4% in assay [20].
For `CS(=O)(=O)Nc1cccc(-n2cnc3cc(-c4ccc(O)cc4)ccc32)c1`, the growth in assay [1] is 35.3%; in assay [2], 33%; in [3], 53.1%; in [4] it was 32.1%; in [5] it was 20.3%; in [6] it was 96.8%. Also, the growth in [7] was 25%; in assay [8] it was 53.7%; in [9] it was 44.7%; in assay [10], 31.5%; in assay [11] it was 29.2%; in assay [12], 18%. The growth in assay [13] is 27.3%; in [14] it was 49.3%; in [15], -14.2% (active); in assay [16] it was 50.3%; in [17], 32%; in assay [18], 0.311% (active). Further, the growth in assay [19] is 70.5%; in assay [20], 26.2%.
With `Cc1cccc(NCC(=O)N2CCN(c3ncnc4c3cnn4-c3ccccc3)CC2)c1`, the growth in assay [1] is 58.4%; in assay [2] it was 54.5%; in [3], 69.3%; in assay [4] it was 67.4%; in [5], 65%; in assay [6], 50.6%. In addition, the growth was -6.93% (active) in [7]; 65.3% in assay [8]; 80.8% in [9]; 97.4% in [10]; 75.4% in [11]; 43.8% in [12]. Moreover, the growth in [13] is 72.8%; in assay [14] it was 65%; in [15] it was 76.3%; in [16], 73.3%; in assay [17], 46.6%; in assay [18] it was 59.9%. Further, the growth is 66.9% in [19] and 62.2% in [20].
Turning to `Cc1ccc(C(=O)Nc2cc(-n3cnc(F)c3)cc(C(F)(F)F)c2)cc1C#Cc1cnc2cccnn12`, the growth in [1] was 44.8%; in [2] it was 44.4%; in assay [3], 97.9%; in assay [4], 85.7%; in [5], 70.5%; in [6], 57.5%. Moreover, the growth is 64.6% in [7]; 66.5% in [8]; 53.3% in [9]; 68.5% in assay [10]; 80.9% in assay [11]; -9.19% (active) in assay [12]. Further, the growth in assay [13] was -3.1% (active); in assay [14], 49.2%; in assay [15], 57.9%; in [16], 91.6%; in [17], 63.9%; in assay [18] it was 3.39% (active). For the same molecule, the growth in assay [19] was 58%; in assay [20], 17.7%.
Turning to `O=C1Nc2ccc(F)cc2/C1=C/C(=O)c1cc2ccccc2oc1=O`, the growth in assay [1] is 96.1%; in assay [2] it was 86%; in assay [3], 104%; in assay [4], 97.3%; in [5], 104%; in assay [6] it was 94.7%. The growth was -7.22% (active) in assay [7]; 108% in [8]; 112% in assay [9]; 105% in assay [10]; 111% in [11]; 33.9% in [12]. Moreover, the growth in assay [13] was 71.2%; in assay [14], 91.8%; in assay [15], 83.4%; in assay [16], 106%; in assay [17], 108%; in assay [18], 105%. For the same molecule, the values for the growth in [19] and in [20] were 96.3% and 89.1%, respectively.
